Measured values taken from PubChem BioAssay.
Calls of active or inactive are those of the source.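 The calls were made as follows, unless noted: active = fluorescence slope higher than the sample average by over 3 SD (cut at about -0.22 in these data, passing the limit was not always enough); inactive = the rest.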

How the values were obtained:
[1] = inhibitors of TNFa-induced NFkB p65 translocation, primary screen, imaging, HUVEC, MLSMR starter and 10KST1 sets (AID 438;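 active = inhibition above 20% together with a positive visual image hit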;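 also: compound added about 3h40 before a 20 min TNFalpha stimulation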;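 as to inhibition: signal is the nuclear over cytoplasmic p65 intensity ratio per well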); details: HUVEC TNFa-induced p65 nuclear translocation; cell count: measured here: nuclei count (cytotoxicity indicator), at 2.08 µM; inhibition: at 2 µM, stronger effect = higher value, 0% TNFa-plus-vehicle, 100% no-TNFa wells
[2] = reduction of polyQ htt aggregates in cells – imaging, exon1htt(103Q)mCFP cells, high-content imaging, primary screen (AID 483;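 active = visual image review flags a hit and inhibition of aggregation exceeds 20%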;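 also: compound exposure lasted 3 days before fixation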;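 as to nuclei count: percent of the per-plate median nuclei count of sample wells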); details: exon1htt(103Q)mCFP cell line, aggregate imaging, at 2 µM; inhibition of aggregation: stronger effect = higher value; nuclei count: measured here: cell count, toxicity
[3] = endothelial E-selectin expression blockers – imaging, HUVEC, immunofluorescence, MLSMR starter and 10KST1 sets, primary screen (AID 487;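 active = visually confirmed hit in the image check and inhibition above 20%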;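 as to inhibition: signal is fraction of cell area covered by stained E-selectin grains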;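 as to nuclei count: 100% = median nuclei count of all wells on the same plate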); details: HUVEC TNFalpha-induced E-selectin immunofluorescence imaging, at 2 µM; inhibition: stronger effect = higher value; nuclei count: measured here: cell number, toxicity
[4] = molecular target: Voltage-gated potassium channel subunit beta-2 (Rattus norvegicus) (UniProt P62483); test: inhibitors of rat Kvbeta2 reductase activity – biochemical, NADPH fluorescence, primary screen (AID 622); details: recombinant KvBeta, 4-cyanobenzaldehyde reduction, at 10 µM, stronger effect = higher value;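 also: slope of raw intensity against log time taken from 70 to 1610 s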
Chain of Voltage-gated potassium channel subunit beta-2 (Rattus norvegicus) (P62483 whole entry, looked up): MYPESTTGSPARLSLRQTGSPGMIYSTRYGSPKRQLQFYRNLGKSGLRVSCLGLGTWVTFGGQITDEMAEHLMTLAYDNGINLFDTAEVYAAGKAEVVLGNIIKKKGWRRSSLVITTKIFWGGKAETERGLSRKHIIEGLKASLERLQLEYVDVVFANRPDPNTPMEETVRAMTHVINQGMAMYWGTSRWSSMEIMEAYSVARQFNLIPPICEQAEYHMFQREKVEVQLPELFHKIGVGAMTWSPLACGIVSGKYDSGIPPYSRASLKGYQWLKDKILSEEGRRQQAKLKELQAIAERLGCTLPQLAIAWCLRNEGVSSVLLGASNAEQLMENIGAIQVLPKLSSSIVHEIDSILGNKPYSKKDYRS

[5] = molecular target: Voltage-gated potassium channel subunit beta-2 (Rattus norvegicus) (UniProt P62483); test: enhancers of rat Kvbeta2 NADPH turnover – biochemical, NADPH fluorescence, primary screen (AID 623;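 active = NADPH fluorescence slope more negative than the mean of all samples by about 3 SD, 99.7% confidence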;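 also: fluorescence intensity change per second fitted from 20 to 320 s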); details: Recombinant KvBeta, NADPH fluorescence decrease slope, 10 min; at 10 µM; stronger effect = lower value
[6] = molecular target: Alpha-2C adrenergic receptor (Homo sapiens) (UniProt P18825); test: compounds altering alpha2C-coupled GIRK flux – cell-based, HEK293 alpha2C/GIRK1/2, thallium flux, primary screen (AID 624;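 active = fluorescence slope after compound addition differing from the mean of all screened samples at 99.7% confidence, in either direction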;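 also: slope of fluorescence ratio to pre-addition baseline per second over 15 to 24 s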); details: thallium flux BTC fluorescence, at 10 µM, actives lie on both sides
Chain of Alpha-2C adrenergic receptor (Homo sapiens) (P18825 whole entry, looked up): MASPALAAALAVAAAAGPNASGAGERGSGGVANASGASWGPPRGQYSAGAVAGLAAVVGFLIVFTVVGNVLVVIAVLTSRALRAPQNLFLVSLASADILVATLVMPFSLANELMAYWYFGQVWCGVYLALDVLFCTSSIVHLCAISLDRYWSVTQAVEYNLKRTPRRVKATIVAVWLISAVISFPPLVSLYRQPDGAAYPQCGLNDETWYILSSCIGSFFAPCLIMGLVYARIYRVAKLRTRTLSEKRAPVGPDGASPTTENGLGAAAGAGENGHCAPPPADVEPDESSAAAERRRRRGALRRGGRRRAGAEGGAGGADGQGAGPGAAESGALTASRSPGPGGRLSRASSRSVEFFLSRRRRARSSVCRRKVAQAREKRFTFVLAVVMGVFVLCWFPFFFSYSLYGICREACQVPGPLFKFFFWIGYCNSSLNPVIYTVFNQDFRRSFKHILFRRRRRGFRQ

[7] = blockers of RIG-like receptor reporter activation – cell-based, Sendai virus stimulus, luciferase, 10K MLSCN set, TLR/RLR signaling modifier project, primary screen (AID 602276;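 active = inhibition at or above 50% at 10 µM; inactive = inhibition below 50%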;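 also: firefly luciferase from ISG56 promoter only with Renilla not read in this screen; 0% = Sendai virus plus DMSO and 100% = medium plus DMSO without virus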); details: HEK293 RL24 IRF3 luciferase reporter, at 10 µM, stronger effect = higher value
[8] = TLR3 IRF3 reporter activation blockers – cell-based, poly I:C stimulus, luciferase, 10K MLSCN set, primary screen (AID 602277;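 active = inhibition of the reporter signal at or above 50%; inactive = inhibition below 50%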); details: HEK293-TLR3 RL24 IRF3 luciferase reporter, at 10 µM, stronger effect = higher value

COc1c(Br)cc2c(C)c(C(=O)O)oc2c1Br
cell count [1]: 472
inhibition [1]: 3.5% (inactive)
inhibition of aggregation [2]: -9.2% (inactive)
nuclei count [2]: 95.6%
inhibition [3]: -26.9% (inactive)
nuclei count [3]: 112%
fluorescence slope [4]: -0.443 (inactive)
NADPH fluorescence slope [5]: -0.000118 (inactive)
slope [6]: 0.00602 (inactive)
inhibition [7]: 9.89% (inactive)
inhibition [8]: 18.8% (inactive)

CCCCCC1CC(CC(=O)O)C(=O)O1 (stereo not given)
cell count [1]: 230
inhibition [1]: -25.6% (inactive)
inhibition of aggregation [2]: 20.9% (inactive)
nuclei count [2]: 80.6%
inhibition [3]: -70.3% (inactive)
nuclei count [3]: 126%
fluorescence slope [4]: -0.4 (inactive)
NADPH fluorescence slope [5]: -5.4e-05 (inactive)
slope [6]: 0.00366 (inactive)
inhibition [7]: 7.61% (inactive)
inhibition [8]: 23.6% (inactive)

COc1ccc(-c2nc3c(c(=O)n(C)c(=O)n3C)n2CC2CC(c3ccccc3)=NO2)cc1OC (stereo not given)
cell count [1]: 233
inhibition [1]: -3.2% (inactive)
inhibition of aggregation [2]: 5.3% (inactive)
nuclei count [2]: 87.9%
inhibition [3]: -3.5% (inactive)
nuclei count [3]: 86.7%
fluorescence slope [4]: -0.587 (inactive)
NADPH fluorescence slope [5]: -2.7e-05 (inactive)
slope [6]: 0.00673 (inactive)
inhibition [7]: 29.6% (inactive)
inhibition [8]: 30.8% (inactive)

COc1ccc(OCCN2C(=O)NC(C)(c3ccc(C)cc3)C2=O)cc1 (stereo not given)
cell count [1]: 391
inhibition [1]: -14.7% (inactive)
inhibition of aggregation [2]: -4.1% (inactive)
nuclei count [2]: 108%
inhibition [3]: -84.6% (inactive)
nuclei count [3]: 138%
fluorescence slope [4]: -0.496 (inactive)
NADPH fluorescence slope [5]: -6.9e-05 (inactive)
slope [6]: 0.00469 (inactive)
inhibition [7]: 12.5% (inactive)
inhibition [8]: 5.61% (inactive)

CCCCc1ccc(NC(=O)N[C@H](C(=O)O)C(C)C)cc1
cell count [1]: 388
inhibition [1]: -19.8% (inactive)
inhibition of aggregation [2]: -0.3% (inactive)
nuclei count [2]: 89.1%
inhibition [3]: -26.2% (inactive)
nuclei count [3]: 84.1%
fluorescence slope [4]: -0.481 (inactive)
NADPH fluorescence slope [5]: 1.8e-05 (inactive)
slope [6]: 0.00552 (inactive)
inhibition [7]: -0.498% (inactive)
inhibition [8]: -7.11% (inactive)

COc1ccc(-n2c(=O)[nH]cc(C(=O)Nc3ccc(NC(C)=O)cc3)c2=O)cc1
cell count [1]: 233
inhibition [1]: 7% (inactive)
inhibition of aggregation [2]: 22.1% (inactive)
nuclei count [2]: 49.8%
inhibition [3]: 30.3% (inactive)
nuclei count [3]: 85.4%
fluorescence slope [4]: -0.629 (inactive)
NADPH fluorescence slope [5]: 9.9e-06 (inactive)
slope [6]: 0.0073 (inactive)
inhibition [7]: 9.68% (inactive)
inhibition [8]: 24.1% (inactive)

NC(=O)C(Cc1ccccc1)NS(=O)(=O)c1ccc(N2CCCC2=O)cc1 (stereo not given)
cell count [1]: 570
inhibition [1]: -8.7% (inactive)
inhibition of aggregation [2]: 4.5% (inactive)
nuclei count [2]: 100%
inhibition [3]: -5.1% (inactive)
nuclei count [3]: 95.5%
fluorescence slope [4]: -0.585 (inactive)
NADPH fluorescence slope [5]: -4e-05 (inactive)
slope [6]: 0.00321 (inactive)
inhibition [7]: 8.09% (inactive)
inhibition [8]: -25% (inactive)

CC(C)OC(=O)c1cccc(C(=O)O)n1
cell count [1]: 441
inhibition [1]: 4.6% (inactive)
inhibition of aggregation [2]: -5.9% (inactive)
nuclei count [2]: 92.5%
inhibition [3]: -285% (inactive)
nuclei count [3]: 110%
fluorescence slope [4]: -0.495 (inactive)
NADPH fluorescence slope [5]: -2.4e-05 (inactive)
slope [6]: 0.00557 (inactive)
inhibition [7]: 11.6% (inactive)
inhibition [8]: 12.7% (inactive)

Clc1cc2c(c(Cn3cnc4ccccc43)c1)OCOC2
cell count [1]: 566
inhibition [1]: 7.5% (inactive)
inhibition of aggregation [2]: 11.8% (inactive)
nuclei count [2]: 77.2%
inhibition [3]: 4.1% (inactive)
nuclei count [3]: 89.8%
fluorescence slope [4]: -0.595 (inactive)
NADPH fluorescence slope [5]: -3e-05 (inactive)
slope [6]: 0.00307 (inactive)
inhibition [7]: 7.15% (inactive)
inhibition [8]: -9.55% (inactive)

Cc1cc(=O)n2nc(N3CCCC(C(=O)N4CCc5ccccc54)C3)sc2n1 (stereo not given)
cell count [1]: 487
inhibition [1]: -7.5% (inactive)
inhibition of aggregation [2]: -1.6% (inactive)
nuclei count [2]: 97%
inhibition [3]: -54.6% (inactive)
nuclei count [3]: 103%
fluorescence slope [4]: -0.324 (inactive)
NADPH fluorescence slope [5]: -6.9e-05 (inactive)
slope [6]: 0.00401 (inactive)
inhibition [7]: 18.4% (inactive)
inhibition [8]: 37.1% (inactive)

N#CC1=C(N)C(C#N)(C#N)[C@H](c2ccsc2)[C@H]2COCC=C12
cell count [1]: 337
inhibition [1]: 5.5% (inactive)
inhibition of aggregation [2]: 1.7% (inactive)
nuclei count [2]: 98.1%
inhibition [3]: 8.2% (inactive)
nuclei count [3]: 93.1%
fluorescence slope [4]: -0.538 (inactive)
NADPH fluorescence slope [5]: 2.1e-05 (inactive)
slope [6]: 0.00495 (inactive)
inhibition [7]: 16.8% (inactive)
inhibition [8]: 25.2% (inactive)

O=C(COc1ccc(F)cc1Br)N1CCc2ccccc21
cell count [1]: 414
inhibition [1]: -7% (inactive)
inhibition of aggregation [2]: 5% (inactive)
nuclei count [2]: 105%
inhibition [3]: -49.2% (inactive)
nuclei count [3]: 103%
fluorescence slope [4]: -0.46 (inactive)
NADPH fluorescence slope [5]: 9.7e-05 (inactive)
slope [6]: 0.0054 (inactive)
inhibition [7]: -38% (inactive)
inhibition [8]: -100% (inactive)

CN(C(=O)c1ccc2c(=O)n3c(nc2c1)CCCCC3)c1ccccc1
cell count [1]: 588
inhibition [1]: -10.7% (inactive)
inhibition of aggregation [2]: 23.6% (inactive)
nuclei count [2]: 93.9%
inhibition [3]: 63.2% (active)
nuclei count [3]: 76.9%
fluorescence slope [4]: -0.457 (inactive)
NADPH fluorescence slope [5]: -0.000341 (inactive)
slope [6]: 0.00528 (inactive)
inhibition [7]: 11.2% (inactive)
inhibition [8]: 8.93% (inactive)

Cc1cc(NC(=O)CCC(=O)N(c2cccnc2)C(C(=O)NC2CCCC2)c2ccccc2F)no1 (stereo not given)
cell count [1]: 557
inhibition [1]: -9% (inactive)
inhibition of aggregation [2]: 11.8% (inactive)
nuclei count [2]: 107%
inhibition [3]: -19.7% (inactive)
nuclei count [3]: 116%
fluorescence slope [4]: -0.62 (inactive)
NADPH fluorescence slope [5]: -5.7e-06 (inactive)
slope [6]: 0.00332 (inactive)
inhibition [7]: -5.41% (inactive)
inhibition [8]: -11% (inactive)

Cc1nn(C)c(C)c1CN(C)C(=O)c1cc2nc(-c3ccco3)cc(C(F)(F)F)n2n1
cell count [1]: 419
inhibition [1]: 5.7% (inactive)
inhibition of aggregation [2]: -21.4% (inactive)
nuclei count [2]: 128%
inhibition [3]: -33.1% (inactive)
nuclei count [3]: 106%
fluorescence slope [4]: -0.182 (inactive)
NADPH fluorescence slope [5]: -2e-05 (inactive)
slope [6]: 0.00389 (inactive)
inhibition [7]: 1.09% (inactive)
inhibition [8]: -8.24% (inactive)

O=C(CCN1C(=O)C2C3C=CC(C3)C2C1=O)N1CCN(c2ccccc2Cl)CC1 (stereo not given)
cell count [1]: 776
inhibition [1]: -18.1% (inactive)
inhibition of aggregation [2]: -5% (inactive)
nuclei count [2]: 123%
inhibition [3]: 2.5% (inactive)
nuclei count [3]: 107%
fluorescence slope [4]: -0.399 (inactive)
NADPH fluorescence slope [5]: -4.7e-05 (inactive)
slope [6]: 0.00465 (inactive)
inhibition [7]: 10.7% (inactive)
inhibition [8]: 11.9% (inactive)

COc1ccc(S(=O)(=O)N2CCN(c3ccc(C)cc3C)CC2)cc1OC
cell count [1]: 772
inhibition [1]: -0.6% (inactive)
inhibition of aggregation [2]: -17.1% (inactive)
nuclei count [2]: 114%
inhibition [3]: -19.1% (inactive)
nuclei count [3]: 123%
fluorescence slope [4]: -0.544 (inactive)
NADPH fluorescence slope [5]: -3.9e-05 (inactive)
slope [6]: 0.0076 (inactive)
inhibition [7]: 4.37% (inactive)
inhibition [8]: 13.8% (inactive)

CSc1nc(C)c(C(=O)Nc2ccccc2)c(C)c1C#N
cell count [1]: 761
inhibition [1]: -11.2% (inactive)
inhibition of aggregation [2]: -5.9% (inactive)
nuclei count [2]: 103%
inhibition [3]: -40.9% (inactive)
nuclei count [3]: 118%
fluorescence slope [4]: -0.483 (inactive)
NADPH fluorescence slope [5]: -2.5e-05 (inactive)
slope [6]: 0.00491 (inactive)
inhibition [7]: 16.8% (inactive)
inhibition [8]: 18.5% (inactive)

O=C(CNC1CCCCCC1)Nc1ccc(S(=O)(=O)NC2CC2)cc1
cell count [1]: 727
inhibition [1]: -4.8% (inactive)
inhibition of aggregation [2]: 3.3% (inactive)
nuclei count [2]: 104%
inhibition [3]: -51.5% (inactive)
nuclei count [3]: 108%
fluorescence slope [4]: -0.49 (inactive)
NADPH fluorescence slope [5]: -5.4e-05 (inactive)
slope [6]: 0.00449 (inactive)
inhibition [7]: 11.1% (inactive)
inhibition [8]: 18.7% (inactive)

CCCCn1c(SCC(=O)Nc2cc(C)on2)nnc1-c1cccnc1
cell count [1]: 414
inhibition [1]: -3.9% (inactive)
inhibition of aggregation [2]: 1.7% (inactive)
nuclei count [2]: 121%
inhibition [3]: -26.4% (inactive)
nuclei count [3]: 123%
fluorescence slope [4]: -0.00106 (inactive)
NADPH fluorescence slope [5]: -3.1e-05 (inactive)
slope [6]: 0.00399 (inactive)
inhibition [7]: 11.3% (inactive)
inhibition [8]: 6.93% (inactive)
